Test results as given in PubChem BioAssay (NCATS).
Results filed as inconclusive are left out. Calls of active or inactive are those of the source. The call rests on the fitted dose curve; in most records, active means well fitted curve in the direction sought with a large enough effect; inconclusive means small, poorly fitted or top-dose-only effect, or another doubt; inactive means no such curve, though single readings can be large; an effect the other way counts as inactive or inconclusive. *1 amine or outer side, *2 acyl side, *3 side chain or, on linkers, in order; H or OH if unused. Where a SMILES comes first, the peptide text is derived from it. Bridges are numbered along the chain shown (N, C = ends). [ ]: non-standard residue; d: D form. The star is where a group is joined. pTerphenylCO(4''-OnC5H11) = CCCCCOc1ccc(-c2ccc(-c3ccc(C(=O)*)cc3)cc2)cc1; Orn(4R-OH,5R-OH) = O=C([C@H](C[C@@H](O)[C@@H](O)N[*:3])N[*:1])[*:2]; hTyr(3S-OH,4S-OH) = N[C@H](C(=O)O)[C@H](O)[C@@H](O)c1ccc(O)cc1; Pro(3S-OH,4S-Me) = C[C@H]1CN[C@H](C(=O)O)[C@H]1O; Hyp = O=C(O)[CH]1C[CH](O)CN1; Phe(ol) = N[CH](CO)Cc1ccccc1; Iva = CC[C](C)(N)C(=O)O; Aib = CC(C)(N)C(=O)O

What was measured:
[1] = target: Phospholipid hydroperoxide glutathione peroxidase GPX4 (Homo sapiens) (UniProt P36969); test: Primary qHTS Assay for Inhibitors of Recombinant Selenoprotein Glutathione Peroxidase 4 (GPX4) (AID 1845192); further: nearly all actives have a fitted effect of over 65% in size; further: potency means the concentration at half of the fitted maximal effect; on activity change, negative = inhibition: series mostly up to about 50 µM; on the % scale 0 is the no-effect control and ±100 the full control effect
Outline: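 GR-coupled readout: 100 nM GR, 1 mM GSH, 0.5 mM NADPH; NADPH fluorescence (ex 340/em 450 nm) read at t=0 and after 15 min RT. GPX4 200 nM, preincubated 30 min with compound; substrate 0.5 mM CHP.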

[2] = target: Luciferin 4-monooxygenase (Photinus pyralis) (UniProt P08659); test: Primary firefly luciferase (FLuc) qHTS assay for identification of artifact compounds. (AID 1845220); further: nearly all actives have a fitted effect of over 60% in size;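 on activity change, negative = inhibition: series mostly up to about 54 µM; plate controls were DMSO vehicle for no effect and no enzyme for full effect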
Outline: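 Reaction readout was CCD-imaged luminescence, taken 5 min after adding 10 nM purified firefly enzyme to compound-treated wells holding 10 uM luciferin and ATP in pH 7.6 buffer.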

[3] = Primary fluorescence-based thiol-reactive (MSTI) qHTS assay for identification of artifact compounds. (AID 1845221); further: nearly all actives have a fitted effect of over 65% in size; further: potency means the concentration at half of the fitted maximal effect;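 on activity change, negative = thiol reactive: series mostly up to about 54 µM; thiol-reactive compounds lower the probe fluorescence signal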
Outline: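 MSTI probe at 4 uM final in 2% DMSO/PBS pH 7.4; compounds, 1 h at room temperature in dark. Fluorescence Ex/Em 525/598 nm, normalised to Acetyl-MSTI and MSTI, fitted to 4-parameter Hill.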

[4] = tested on: Nanoluciferase (engineered Oplophorus gracilirostris luciferase); test: Primary Nanoluciferase (NLuc) qHTS assay for identification of artifact compounds. (AID 1845222);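 further: NLuc secreted into diluted conditioned medium of S16 cells; series mostly up to about 54 µM; 0% = DMSO and -100% = no enzyme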
Outline: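 Concentration-response data were obtained by luminescence after 5 min with Nano-Glo substrate at 1:100. The enzyme was diluted S16 NLuc-expressing cell medium, preincubated with compound for 15 min at RT. Curves were fitted with a 4-parameter Hill model.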

[5] = Primary redox qHTS assay for identification of artifact compounds. (AID 1845223);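 further: 0% = DMSO and 100% = reference compound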
Outline: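 Amplex Red (25 uM) and HRP (250 mU/mL) in HBSS, with compounds for 15 min, then 250 uM DTT for 30 min, room temperature, dark. Fluorescence 525/598 nm read; normalized to DMSO and 10 uM DA3003; Hill fit.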

Phospholipid hydroperoxide glutathione peroxidase GPX4 (Homo sapiens), sequence (P36969 whole entry, looked up): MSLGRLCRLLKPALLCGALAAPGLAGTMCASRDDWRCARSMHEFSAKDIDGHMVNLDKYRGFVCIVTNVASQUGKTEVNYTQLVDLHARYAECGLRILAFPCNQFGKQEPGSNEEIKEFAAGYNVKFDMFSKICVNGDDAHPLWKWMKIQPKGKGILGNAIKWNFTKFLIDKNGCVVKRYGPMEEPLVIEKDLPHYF

Cn1ncc(Cl)c1-c1cc(C(=O)N[C@H](CN)Cc2ccc(F)c(F)c2)oc1Cl
inactive: Potency [1] | Potency [2] | Potency [3] | Potency [4] | Potency [5]

C=C1/C(=C/C=C2\CCC[C@@]3(C)C2CCC3[C@H](C)/C=C/[C@@H](O)C2CC2)C[C@@H](O)C[C@@H]1O (stereo not given in full)
inactive: Potency [1] | Potency [2] | Potency [3] | Potency [4]

COCC(c1ccc(C(F)(F)F)cc1)N1CCN(C2(C)CCN(C(=O)c3c(C)ncnc3C)CC2)CC1C (stereo not given)
inactive: Potency [1] | Potency [2] | Potency [3] | Potency [4]

CCNC1(C(N)=O)CCN(c2ncnc3c2nc(-c2ccccc2Cl)n3-c2ccc(Cl)cc2)CC1
inactive: Potency [1] | Potency [2] | Potency [3] | Potency [4] | Potency [5]

CN(C)CCC(CSc1ccccc1)Nc1ccc(S(=O)(=O)NC(=O)c2ccc(N3CCN(Cc4ccccc4-c4ccc(Cl)cc4)CC3)cc2)cc1[N+](=O)[O-] (stereo not given)
inactive: Potency [1] | Potency [2] | Potency [4] | Potency [5]
active: Potency [3] 2120 nM

CC(NCCCc1cccc(C(F)(F)F)c1)c1cccc2ccccc12 (stereo not given)
inactive: Potency [1] | Potency [2] | Potency [3] | Potency [4] | Potency [5]

COc1ccc(C(=O)O[C@H]2C=COC=C3C=C4C(=O)N(C)C(=S)C(=O)N4[C@@H]32)cc1Oc1cc(C=O)ccc1O
inactive: Potency [2] | Potency [3] | Potency [4] | Potency [5]
active: Potency [1] 3130 nM

CCC(C)(NC(=O)C(CCC(N)=O)NC(=O)C1CC(O)CN1C(=O)C(C)(C)NC(=O)C(C)(C)NC(=O)C(CC(C)C)NC(=O)CNC(=O)C(NC(=O)C(C)(C)NC(=O)C(C)(C)NC(=O)C(C)(C)NC(=O)C(Cc1ccccc1)NC(C)=O)C(C)C)C(=O)N1CC(O)CC1C(=O)NC(C)(C)C(=O)NC(CO)Cc1ccccc1 (stereo not given) (Ac-F[Aib][Aib][Aib]VGL[Aib][Aib][Hyp]Q[Iva][Hyp][Aib][Phe(ol)]; configuration not given here)
inactive: activity change, negative = inhibition [1] -5.56% [at 9.73 µM] | activity change, negative = inhibition [2] -5.79% [at 11.6 µM] | activity change, negative = thiol reactive [3] 0.987% [at 11.5 µM] | activity, negative = inhibition [4] -0.795% [at 11.6 µM] | redox activity (% of DA3003) [5] 15.7% [at 11.5 µM]

COc1cc2c(cc1-c1c(C)noc1C)ncc1[nH]c(=O)n(C(C)c3ccccn3)c12 (stereo not given)
inactive: Potency [1] | Potency [2] | Potency [3] | Potency [4] | Potency [5]

CC(NC(=O)Cc1cc(F)cc(F)c1)C(=O)NC1C(=O)N(C)c2ccccc2-c2ccccc21 (stereo not given)
inactive: Potency [1] | Potency [2] | Potency [3] | Potency [4] | Potency [5]

CCCCCOc1ccc(-c2ccc(-c3ccc(C(=O)N[C@H]4C[C@@H](O)[C@@H](O)NC(=O)[C@@H]5[C@@H](O)[C@@H](C)CN5C(=O)[C@H]([C@@H](C)O)NC(=O)[C@H]([C@H](O)[C@@H](O)c5ccc(O)cc5)NC(=O)[C@@H]5C[C@@H](O)CN5C(=O)[C@H]([C@@H](C)O)NC4=O)cc3)cc2)cc1 ({pTerphenylCO(4''-OnC5H11)}-[Orn(4R-OH,5R-OH)]T[Hyp][hTyr(3S-OH,4S-OH)]T[Pro(3S-OH,4S-Me)]; lactam 1-C)
inactive: Potency [1] | Potency [2] | Potency [3] | Potency [4] | Potency [5]

CCCCCCCOc1cc2c(cc1/C(C)=C/c1ccc(C(=O)O)cc1)C(C)(C)CCS2(=O)=O
inactive: Potency [1] | Potency [2] | Potency [3] | Potency [4] | Potency [5]

CCCCCCOC(=O)/N=C(\N)c1ccc(NCc2nc3cc(C(=O)N(CCC(=O)OCC)c4ccccn4)ccc3n2C)cc1
inactive: Potency [1] | Potency [2] | Potency [3] | Potency [4] | Potency [5]

N#C/C(=C1\Nc2ccccc2S1)c1ccnc(NCCc2cccnc2)n1
inactive: Potency [1] | Potency [2] | Potency [5]
active: Potency [3] 1340 nM

CC#CCn1c(N2CCCC(N)C2)nc2c1c(=O)n(Cc1nc(C)c3ccccc3n1)c(=O)n2C (stereo not given)
inactive: Potency [1] | Potency [2] | Potency [3] | Potency [4]

COc1cc(CCc2cc(NC(=O)c3ccc(N4CC(C)NC(C)C4)cc3)n[nH]2)cc(OC)c1 (stereo not given)
inactive: Potency [1] | Potency [2] | Potency [3] | Potency [5]

CC1(NC(=O)c2ccc(C#Cc3cccc(F)c3)cn2)COC1
inactive: Potency [1] | Potency [2] | Potency [3] | Potency [4] | Potency [5]

C/C=C/C=C/C(=O)O[C@@H]1C=C2COC(=O)[C@]2(O)[C@@]2(C)CCCC(C)(C)[C@H]12
inactive: Potency [1] | Potency [2] | Potency [3] | Potency [4] | Potency [5]

CC1=C(c2ccc(NC(=O)c3c(F)cccc3F)cc2)CN(c2nccs2)CC1
inactive: Potency [1] | Potency [2] | Potency [3] | Potency [4] | Potency [5]

O=c1cc(OCc2ccc(F)cc2)ccn1-c1ccc(OCCN2CCCC2)cc1
inactive: Potency [1] | Potency [2] | Potency [3] | Potency [4] | Potency [5]
